This is an account of results in PubChem BioAssay (NCI).

Holding throughout (test): NCI-60 one-dose screen, 48 h (100 = growth as untreated, 0 = no growth, -100 = all killed)
What all share (conditions): 10 µM unless noted

The test system of assay [1] is NCI-H23 lung.
In assay [2] the test system is NCI-H226 lung.
Assay [3] relates to NCI-H322M lung.
Assay [4] has as its system HOP-62 NSCLC.
Assay [5] concerns NCI-H460 lung.
The test system of assay [6] is A549/ATCC NSCLC.
In assay [7] the test system is 786-0 renal.
Assay [8] relates to COLO 205 colon.
Assay [9] relates to DU-145 prostate.
For assay [10], the system named is K-562 leukemia.
For assay [11], the system named is MALME-3M melanoma.
The test system of assay [12] is MDA-MB-231 breast.
The subject of assay [13] is RXF 393 renal.
Assay [14] concerns SF-268 CNS.
Assay [15] has as its system SF-539 CNS.
The subject of assay [16] is UACC-257 melanoma.
The subject of assay [17] is M14 melanoma.
Assay [18] concerns SF-295 CNS.

This is part of a sample that, as a whole, favours compounds with a hit. Of some 83,000 tested, about 20% had one in any assay.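 48-hour exposure, single concentration, 96-well plates; percent growth endpoint where 0 means no net growth. Active: below 10.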 Values without a mark were called inactive. The source made the active and inactive calls.

Consider `CC(=O)O.[In]`, for which the growth is 103% in [1]; 101% in [2]; 97.6% in assay [3]; 106% in assay [4]; 111% in [5]; 99.6% in assay [6]. Moreover, the growth was 101% in assay [7]; 112% in [8]; 113% in assay [9]; 96.7% in [10]; 109% in assay [11]; 116% in assay [12]. Besides, the growth in assay [13] is 106%; in [14], 103%; in assay [15] it was 110%; in [16] it was 94.3%; in assay [17], 105%.

Consider `CC(CCN1CCN(CCC(C)CC(C)(C)C)C1CC(C)CC(C)(C)C)CC(C)(C)C` (stereo not given), for which the growth in [1] was 100%; in assay [2] it was 98.7%; in [3], 99.8%; in assay [4], 93.5%; in assay [5] it was 101%; in assay [6], 96.2%. Moreover, the growth is 97.9% in [7]; 86.2% in assay [8]; 103% in [9]; 58.2% in assay [10]; 99.2% in assay [11]; 105% in assay [12]. The growth in [14] was 91.5%; in assay [18], 114%; in [15], 91.5%; in assay [16], 107%; in assay [17], 100%.

As to `CNc1ccc(Nc2ccc(S(=O)(=O)O)cc2)c2c1C(=O)c1ccccc1C2=O`, the growth in assay [1] is 106%; in assay [2], 96.6%; in assay [3] it was 112%; in [4], 125%; in assay [5] it was 108%; in assay [6] it was 92%. Besides, the growth in assay [7] was 103%; in assay [8] it was 118%; in assay [9], 112%; in assay [10] it was 101%; in assay [11], 110%; in [12] it was 111%. The growth in assay [13] was 104%; in [14], 114%; in assay [15] it was 101%; in [16] it was 107%; in [17] it was 112%.

On to `CCCCCCCCCCC1OC(C)CC(C)O1` (stereo not given), for which the growth in assay [1] is 100%; in assay [2], 102%; in assay [3], 102%; in assay [4] it was 99.8%; in [5], 106%; in assay [6], 98.7%. Also, the growth in assay [7] is 93.4%; in assay [8] it was 105%; in [9] it was 104%; in assay [10] it was 86.5%; in [11], 98%; in assay [12], 115%. In addition, the growth in [13] was 103%; in assay [14], 96%; in assay [18], 109%; in [15] it was 103%; in assay [16] it was 113%; in assay [17], 101%.

Regarding `O=c1[nH]c2cc(O)ccc2n2cc3c(F)cccc3c12`, the growth is 39.6% in [1]; 60.8% in [2]; 29.4% in [3]; 21.1% in assay [4]; 2.7% (active) in assay [5]; 22% in assay [6]. The growth in [7] is 28.7%; in assay [8] it was 66.2%; in assay [9], 33.9%; in [10], 24.3%; in assay [11], 40.3%; in assay [12], 52.4%. Also, the growth was 4.74% (active) in assay [13]; 19.4% in assay [14]; 15.4% in assay [18]; 16.6% in assay [15]; 51.2% in [16]; 25.2% in assay [17].

Turning to `COC(=O)c1c[n+]([O-])ccc1OC`, the growth is 106% in assay [1]; 107% in [2]; 97.1% in assay [3]; 97.1% in assay [4]; 107% in assay [5]; 105% in assay [6]. The growth in assay [7] is 100%; in [8], 109%; in assay [9], 114%; in assay [10], 71.1%; in assay [11], 92.1%; in assay [12], 99.4%. Further, the growth was 108% in [13]; 116% in assay [14]; 88.1% in assay [18]; 122% in assay [15]; 104% in [17].

Take `CN1NC(c2ccccc2)NN(C)C1=O`: the growth in assay [1] is 107%; in assay [2] it was 102%; in [3] it was 89.8%; in [4], 93.6%; in assay [5], 109%; in assay [6] it was 101%. Moreover, the growth in [7] is 102%; in [8], 105%; in assay [9] it was 122%; in assay [10], 89.3%; in assay [11] it was 84.8%; in assay [12], 108%. Moreover, the growth was 107% in assay [13]; 102% in [14]; 83.5% in assay [18]; 106% in [15]; 108% in assay [17].

On to `C=C(C)C(C(=O)OCC)(C(=O)OCC)C(C)C`, for which the growth is 114% in assay [1]; 109% in assay [2]; 111% in [3]; 108% in assay [4]; 106% in [5]; 96.5% in [6]. In addition, the growth in assay [7] is 103%; in [8] it was 117%; in assay [9] it was 120%; in assay [10], 116%; in assay [11], 110%; in assay [12] it was 112%. In addition, the growth in assay [13] was 112%; in assay [14], 112%; in assay [15], 105%; in assay [16] it was 107%; in [17], 110%.

In the case of `CC(=O)Nc1ccc(S(=O)(=O)Cl)cc1`, the growth was 112% in assay [1]; 95.5% in assay [2]; 111% in [3]; 102% in [4]; 102% in assay [5]; 104% in [6]. Further, the growth in assay [7] was 104%; in [8], 108%; in [9], 107%; in assay [10] it was 98.1%; in assay [11], 111%; in assay [12] it was 118%. Also, the growth in [13] was 96.2%; in [14] it was 109%; in assay [15], 100%; in assay [16], 131%; in [17], 118%.
